Measurements as given in PubChem BioAssay (Tox21).
Several values for one entry are separate records, joined by “and”; a condition that tells them apart may be missing. Equal entries are not always repeated. Records with an inconclusive call do not appear. Where a call stands in place of a potency, no number is given. More than one record can exist for a structure, and the calls need not agree. Activity calls are given as the source filed them. Unless noted, calls come from the whole dose curve.

Tests used:
[1] = qHTS assay to identify small molecule agonists of the vitamin D receptor (VDR) signaling pathway - cell viability counter screen (AID 743224; active = well fitted curve in the direction sought with a large enough effect in the repeat runs; an effect the other way counts as inactive or inconclusive; note: nearly all actives have a fitted effect of over 50% in size; note: potency is the fitted concentration of half-maximal effect; for activity change, negative = cytotoxicity: series mostly up to about 63 µM)
Summary of the method: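 Here cell health was gauged by luminescent ATP detection (CellTiter-Glo, 30 min RT) in VDR-bla cells that had been incubated with test compounds for 16 h at 37C and 5% CO2.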

[2] = qHTS assay to identify small molecule antagonists of the vitamin D receptor (VDR) signaling pathway - cell viability counter screen (AID 743225; active = well fitted curve in the direction sought with a large enough effect in the repeat runs; an effect the other way counts as inactive or inconclusive; note: nearly all actives have a fitted effect of over 50% in size; note: potency is the fitted concentration of half-maximal effect)
Summary of the method: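 VDR-bla HEK 293T cells, 4 h pre-incubation at 37C, then compound plus 1-alpha,25-dihydroxyvitamin D3 (3 nM final) for 16 h. After the beta-lactamase FRET read, CellTiter-Glo was added to the same wells; luminescence after 30 min at room temperature.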

[3] = qHTS assay to identify small molecule agonists of the NFkB signaling pathway (AID 1159509; active = well fitted curve in the direction sought with a large enough effect in the signal ratio in the repeat runs, not every such curve was filed as active; the % refers to the signal ratio; note: series mostly up to about 61 µM)
Summary of the method: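 ME-180 NFkB-bla, 2,000 cells/well, overnight plating; cpd pinned in DMSO, 5 h 37 C; B/G FRET substrate 1.5 h RT; ex 405, em 460/530 nm.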

[4] = qHTS assay to identify small molecule agonists of the NFkB signaling pathway - cell viability counter screen (AID 1159515); note: series mostly up to about 61 µM; nearly all actives have a fitted effect of over 55% in size
Summary of the method: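 5 hr compound treatment of NFkB-bla ME-180 cells (2,000/well, seeded overnight beforehand), followed by reporter substrate for 1.5 hr. CellTiter-Glo added afterward; luminescence after 30 min RT.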

[5] = qHTS assay to identify small molecule agonists of the endoplasmic reticulum stress response signaling pathway (AID 1159516; active = well fitted activation curve with a large enough effect in the signal ratio in the repeat runs, not every such curve was filed as active; the % refers to the signal ratio)
Summary of the method: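 Reporter HeLa cells (ESRE-beta-lactamase) underwent 5 hr compound incubation at 37 C and 5% CO2 in quantitative HTS format. Detection followed 2 hr of FRET substrate loading at room temperature.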

[6] = qHTS assay to identify small molecule agonists of the endoplasmic reticulum stress response signaling pathway - cell viability counter screen (AID 1159517); note: nearly all actives have a fitted effect of over 50% in size; note: potency is the fitted concentration of half-maximal effect;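 for activity change, negative = cytotoxicity: HeLa cells carrying an ER stress response element beta-lactamase reporter; series mostly up to about 61 µM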
Summary of the method: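 HeLa cells carrying an ESRE-driven beta-lactamase reporter receive compound for 5 hr at 37 C. Cell viability is then gauged with CellTiter-Glo by luminescence, 30 min at room temperature.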

[7] = qHTS assay to identify small molecule antagonists of the retinoid-related orphan receptor gamma (ROR-gamma) signaling pathway - cell viability counter screen (AID 1159520; active = well fitted curve in the direction sought with a large enough effect in the repeat runs; an effect the other way counts as inactive or inconclusive; note: nearly all actives have a fitted effect of over 50% in size; note: potency is the fitted concentration of half-maximal effect)
Summary of the method: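 Cytotoxicity was read from cellular ATP (CellTiter-Glo luminescence) after 16 hr at 37 C with 1 uM doxycycline induction. The inducer was added 2 hr after compound transfer to Tet-on ROR gamma CHO cells.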

[8] = molecular target: Nuclear receptor ROR-gamma (Homo sapiens) (UniProt P51449); experiment: qHTS assay to identify small molecule antagonists of the retinoid-related orphan receptor gamma (ROR-gamma) signaling pathway (AID 1159521; active = well fitted curve in the direction sought with a large enough effect in the repeat runs; an effect the other way counts as inactive or inconclusive; note: nearly all actives have a fitted effect of over 50% in size; note: potency is the fitted concentration of half-maximal effect)
Summary of the method: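 Tet-on RORγ CHO cells carrying a ROR response element–luciferase reporter were pretreated with compounds for 2 h, then induced with 1 uM (final) doxycycline hyclate for 16 h at 37 C. Antagonism was read as decreased ONE-Glo luminescence.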

[9] = qHTS assay to identify small molecule agonists of the AP-1 signaling pathway - cell viability counter screen (AID 1159525); note: nearly all actives have a fitted effect of over 55% in size; note: potency is the fitted concentration of half-maximal effect
Summary of the method: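 Luminescent ATP readout (Cell Titer Glo, 30 min RT), normalised to DMSO and tetra n-octyl ammonium bromide controls. Cells were ME-180 AP-1-bla in 0.5% dialyzed FBS Opti-MEM, with a 5 h, 37 °C compound exposure.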

[10] = qHTS assay to identify small molecule agonists of the AP-1 signaling pathway (AID 1159526); note: potency is the fitted concentration of half-maximal effect

SMILES | Potency [1] | Potency [2] | outcome [3] | outcome [4] | outcome [5] | Potency [6] | Potency [7] | Potency [8] | Potency [9] | Potency [10] | activity change, negative = cytotoxicity [6]
CCCCCCCCCCCCOCC1CO1 (stereo unspecified) | inactive | inactive | inactive | inactive | inactive | inactive | inactive | inactive | inactive | inactive | 
NC(=O)/N=N/C(N)=O | inactive | inactive | inactive | inactive | inactive | inactive | inactive | inactive | inactive | inactive | 
COC(=O)c1ccc(C(=O)OC)cc1 | inactive | inactive | inactive | inactive | inactive | inactive | inactive | 1.96 µM (active) and inactive | 12.5 µM (active) and inactive | inactive | 
C[C@@H](O)[C@H]1C(=O)N2C(C(=O)O)=C(S[C@@H]3CN[C@H](C(=O)N(C)C)C3)[C@H](C)[C@H]12 | inactive | inactive | inactive | inactive | inactive | inactive | inactive | inactive | inactive | inactive | 
O=[N+]([O-])C(CO)(CO)CO | inactive | inactive | inactive | inactive | inactive | inactive | inactive | inactive | inactive | inactive | 
CC[Si](OC(C)=O)(OC(C)=O)OC(C)=O | inactive | inactive | inactive | inactive | inactive | inactive | inactive | inactive | inactive | inactive | 
CCCCOCCO | inactive | inactive | inactive | inactive | inactive | inactive | inactive | inactive | inactive | inactive | 
CCCCCC/C=C/CCCCCCCC(=O)O | inactive | inactive | inactive | inactive | inactive | inactive | inactive | inactive | inactive | inactive | 
CC1(C)CC(N=C=O)CC(C)(CN=C=O)C1 (stereo unspecified) | inactive | inactive | inactive | inactive | inactive | inactive | inactive | inactive | inactive | inactive | 
O=[N+]([O-])c1cccc(Cl)c1 | inactive | inactive | inactive | inactive | inactive | inactive | inactive | inactive | inactive | inactive | 
O=C(c1cc(O)c(O)c(O)c1)c1ccc(O)c(O)c1O | inactive | inactive | inactive | inactive | inactive | inactive | inactive | 21.7 µM (active) and inactive | inactive | inactive | 
CCC(C)C=O (stereo unspecified) | inactive | inactive | inactive | inactive | inactive | inactive | inactive | inactive | inactive | inactive | 
CC(C)Cc1ccccc1 | inactive | inactive | inactive | inactive | inactive | inactive | inactive | inactive | inactive | inactive | 
CCCCCCCCCC(=O)O | inactive | inactive | inactive | inactive | inactive | inactive | inactive | inactive | inactive | inactive | 
CC(=O)[C@@]1(O)CC[C@H]2[C@@H]3CCC4=CC(=O)CC[C@]4(C)[C@H]3CC[C@@]21C | inactive | inactive | inactive | inactive | inactive | inactive | inactive | inactive | inactive | inactive | 
NS(=O)(=O)c1cc2c(cc1Cl)NC=NS2(=O)=O | inactive | inactive | inactive | inactive | inactive | inactive | inactive | inactive | inactive | inactive | 
CN(CCOc1ccc(CC2SC(=O)NC2=O)cc1)c1ccccn1 (stereo unspecified) |  |  | inactive | inactive | inactive | inactive | inactive | inactive | inactive | inactive | 
O=S(=O)(O)CCS | inactive | inactive | inactive | inactive | inactive | inactive | inactive | inactive | inactive | inactive | 
CCOC(=O)[C@H](CCc1ccccc1)N[C@@H](C)C(=O)N1Cc2ccccc2C[C@H]1C(=O)O | inactive | inactive | inactive | inactive | inactive | inactive | inactive | inactive | inactive | inactive and 26.8 µM (active) | 
CCCCCCCCCCCCN | inactive and 49 µM (active) | inactive and 54.9 µM (active) | inactive | inactive | inactive | 11.1 µM (active) and 21.9 µM (active) and 19.8 µM (active) | inactive | inactive | inactive | inactive | 
CCCCC(CC)COC(C)=O (stereo unspecified) | inactive | inactive | inactive | inactive | inactive | inactive | inactive | inactive | inactive | inactive | 
Cc1ccc(C(=O)O)o1 | inactive | inactive | inactive | inactive | inactive | inactive | inactive | inactive | inactive | inactive | 
CCOC(=O)C1OC1c1ccccc1 (stereo unspecified) | inactive | inactive | inactive | inactive | inactive | inactive | inactive | inactive | inactive | inactive | 
Cc1ccc(C)c(C)c1 | inactive | inactive | inactive | inactive | inactive | inactive | inactive | inactive | inactive | inactive | 

SMILES | Potency [1] | Potency [2] | outcome [3] | outcome [4] | outcome [5] | Potency [6] | Potency [7] | Potency [8] | Potency [9] | Potency [10] | activity change, negative = cytotoxicity [6]
NCCc1ccc(O)c(O)c1 | inactive | inactive | inactive | inactive | inactive | inactive | inactive | inactive | inactive | inactive | 
Cc1cc(O)cc(C)c1Cl | inactive | inactive | inactive | inactive | inactive | inactive | inactive | inactive | inactive | inactive | 
Oc1c(Cl)cc(Cl)c(Cl)c1Cl |  |  | inactive | inactive | inactive | inactive | inactive | 53.3 µM (active) and 61.1 µM (active) | inactive | inactive | 
COC(=O)c1ccccc1O | inactive | inactive | inactive | inactive | inactive | inactive | inactive | inactive | inactive | inactive | 
CC(C)(C)C1CCC(O)CC1 (stereo unspecified) | inactive | inactive | inactive | inactive | inactive | inactive | inactive | inactive | inactive | inactive | 
CCc1ccccc1O | inactive | inactive | inactive | inactive | inactive | inactive | 60.8 µM (active) and inactive | 30.5 µM (active) and inactive | inactive | inactive | 
CCCCNC(N)=O | inactive | inactive | inactive | inactive | inactive | inactive | inactive | inactive | inactive | inactive | 
O=C1O[C@H](CO)[C@@H](O)[C@H](O)[C@H]1O | inactive | inactive | inactive | inactive | inactive | inactive | inactive | inactive | inactive | inactive | 
OCCOCCOCCOCCO | inactive | inactive | inactive | inactive | inactive | inactive | inactive | inactive | inactive | inactive | 
CCOC(=O)/C=C\C(=O)OCC | inactive | inactive | inactive | inactive | inactive | inactive | inactive | inactive | inactive | inactive | 
O=C(O)c1ccc([N+](=O)[O-])cc1 | inactive | inactive | inactive | inactive | inactive | inactive | inactive | inactive | inactive | inactive | 
CCCCC(CC)COC(=O)/C=C\C(=O)OCC(CC)CCCC (stereo unspecified) | inactive | inactive | inactive | inactive | inactive | inactive | inactive | inactive | inactive | inactive | 
CC1=C(CC(=O)O)c2cc(F)ccc2/C1=C\c1ccc(S(C)=O)cc1 (stereo unspecified) | inactive | inactive | inactive | inactive | inactive | inactive | inactive | inactive | inactive | inactive | 
Cc1cc(=O)[nH]c(C(C)C)n1 | inactive | inactive | inactive | inactive | inactive | inactive | inactive | inactive | inactive | inactive | 
Clc1cc(Cl)c(Cl)cc1Cl |  | inactive | inactive | inactive | inactive | inactive | inactive | inactive | inactive | inactive | 
OC[C@@H](O)[C@H](O)[C@H](O)[C@@H](O)CO |  | inactive | inactive | inactive | inactive | inactive | inactive | inactive | inactive | inactive | 
CCCCC/C=C\C/C=C\CCCCCCCC(=O)OC |  | inactive | inactive | inactive | inactive | inactive | inactive | inactive | inactive | inactive | 
C=C(C)C(=O)OCCC[Si](OC)(OC)OC |  | inactive | inactive | inactive | inactive | inactive | inactive | inactive | inactive | inactive | 
C=CC(=O)OCCCCCCCC(C)C | inactive | inactive | inactive | inactive | inactive | inactive | inactive | inactive | inactive | inactive | 
Nc1nc2ncc(CNc3ccc(C(=O)N[C@@H](CCC(=O)O)C(=O)O)cc3)nc2c(=O)[nH]1 |  | inactive | inactive | inactive | inactive | inactive | inactive | inactive | inactive | inactive | 
CC(=O)Nc1ccc(C(=O)O)cc1 | inactive | inactive | inactive | inactive | inactive | inactive | inactive | inactive | inactive | inactive | 
c1ccc2ccccc2c1 | inactive | inactive | inactive | inactive | inactive | inactive | inactive | inactive | inactive | inactive | 
NCCNCCNCCNCCN | inactive | inactive | inactive | inactive | inactive |  | inactive | inactive | inactive | inactive | 18.7% [at 6.95 µM] (inactive)
Cc1ccc(N)c(S(=O)(=O)O)c1 | inactive | inactive | inactive | inactive | inactive | inactive | inactive | inactive | inactive | inactive | 
